Several values for one entry are separate records, joined by “and”; a condition that tells them apart may be missing. Equal entries are not always repeated. Inconclusive results are not listed. Activity calls are given as the source filed them. How the source made its calls: active means hit-call score of the fitted dose curve at least 0.9, where 1 is the maximum; inconclusive means response in the unintended direction; inactive means score below 0.9.

The test has as its target Cytochrome P450 2C19 (Homo sapiens) (UniProt P33261). Briefly: NVS_ADME_hCYP2C19: NovaScreen (NVS) CYP450-related Enzyme Activity (ADME) Assay for human CYP2C19 (AID 2283113).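 On AC50: potency for inhibition seen as loss of fluorescent signal.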 The procedure: NVS_ADME_hCYP2C19 is a biochemical, single-readout assay that uses extracted gene-proteins from insect cells in a cell-free assay. Measurements were taken 1 hour after chemical dosing in a 96-well plate.NVS_ADME_hCYP2C19 is one of one assay component(s) measured or calculated from the NVS_ADME_hCYP2C19 assay. It is designed to make measurements of enzyme activity, a form of enzyme reporter, as detected with fluorescence intensity signals by Fluorescence technology.Data from the assay component NVS_ADME_hCYP2C19 was analyzed into 1 assay endpoint. This assay endpoint, NVS_ADME_hCYP2C19, was analyzed in the positive analysis fitting direction relative to Acetonitrile as the negative control and baseline of activity. Using a type of enzyme reporter, loss-of-signal activity can be used to understand changes in the enzymatic activity as they relate to the gene CYP2C19. Furthermore, this assay endpoint can be referred to as a primary readout, because this assay has produced multiple assay endpoints where this one serves a enzymatic activity function. To generalize the intended target to other relatable targets, this assay endpoint is annotated to the cyp intended target family, where the subfamily is xenobiotic metabolism.
Binding assays used specific radioligands (tritiated, iodinated) with non-radioactive competitive displacement ligands in agonist or antagonist protocols (as indicated) and various reference compounds and inhibitors to titrate specific binding to receptors and transporters. Most enzyme assays (CYPs, kinases, phosphatases, proteases, HDACs) used recombinant protein and specific substrates (fluorescence mostly, some colorimetric and radioactive) and inhibitors, followed by a biochemical separation of substrate and product. All assays for the biochemical HTS were initially run in duplicate at a single concentration (10 uM for CYP450 assays and 25 uM for all others). […] Each assay was run with positive and negative controls, and concurrent controls on every plate. The follow-up (secondary) screen tested active chemical-pairs in concentration series, as well as a few additional assays not tested in the primary screen, some selected negative inactives, and several cases re-run in the concentration series for confirmatory purposes.
As for `Oc1ccc(Cl)cc1Cc1ccccc1`, the AC50 is 3.27 µM (active) [middle of 7 runs].
Consider `COP(=S)(OC)Oc1ccc([N+](=O)[O-])cc1`, for which the AC50 is 0.25 µM (active).
For the molecule `COC(=O)c1ccccc1S(=O)(=O)NC(=O)Nc1nc(C)nc(OC)n1`, the AC50 was 5 µM (active).
For `CNC(=O)CSP(=S)(OC)OC`, the concentration at half-maximal activity (AC50) was 2.73 µM (active).
Take `CC[C@H](C)[C@H]1O[C@]2(C=C[C@@H]1C)C[C@@H]1C[C@@H](C/C=C(\C)[C@@H](O[C@H]3C[C@H](OC)[C@@H](O[C@H]4C[C@H](OC)[C@@H](O)[C@H](C)O4)[C@H](C)O3)[C@@H](C)/C=C/C=C3\CO[C@@H]4[C@H](O)C(C)=C[C@@H](C(=O)O1)[C@]34O)O2` (tested in a mixture with another compound): the AC50 is 6.36 µM (active).
With `CCCN(CCOc1c(Cl)cc(Cl)cc1Cl)C(=O)n1ccnc1`, the AC50 was 0.0245 µM (active).
`COc1nn(CSP(=S)(OC)OC)c(=O)s1`: the half-maximal activity concentration (AC50) is 0.124 µM (active).
Regarding `COP(=S)(OC)Oc1ccc(SC)c(C)c1`, the half-maximal activity concentration (AC50) is 2.45 µM (active).
For the molecule `N#Cc1c(Cl)c(Cl)c(Cl)c(C#N)c1Cl`, the molecule was called inactive.
On to `O=C(O)COc1ccc(Cl)cc1Cl`, for which the AC50 was 10 µM (active).
Consider `Cc1[nH]c(=O)n(C(C)(C)C)c(=O)c1Cl`, for which the concentration at half-maximal activity (AC50) was 6.8 µM (active).
Take `CCOC1Oc2ccc(OS(C)(=O)=O)cc2C1(C)C` (stereo not given): the half-maximal activity concentration (AC50) is 3.56 µM (active).
`CC(C)N(C(=O)COc1nnc(C(F)(F)F)s1)c1ccc(F)cc1`: the half-maximal activity concentration (AC50) is 1.05 µM (active).
Consider `O=S(=O)(O)C(F)(F)C(F)(F)C(F)(F)C(F)(F)C(F)(F)C(F)(F)C(F)(F)C(F)(F)F`, for which the half-maximal activity concentration (AC50) is 5.18 µM (active) [middle of 5 runs].
The same measure, in the same setting: in the case of `CCN(CC)C(=O)SCc1ccc(Cl)cc1` it was 10 µM (active); in that of `CN1CSC(=S)N(C)C1`, 10 µM (active); in that of `C[C@H]1[C@H](c2ccc(Cl)cc2)SC(=O)N1C(=O)NC1CCCCC1`, 7.38 µM (active).
Consider `O=C1c2ccccc2C(=O)N1SC(Cl)(Cl)Cl`, for which the outcome was inactive.
Regarding `O=C(O)CCCOc1ccc(Cl)cc1Cl`, the half-maximal activity concentration (AC50) is 12.1 µM (active).
For `CCC(C)(NC(=O)c1cc(Cl)c(C)c(Cl)c1)C(=O)CCl` (stereo not given), the call was inactive.
Consider `CC(C)(C)C(O)/C(=C\c1ccc(Cl)cc1Cl)n1cncn1` (stereo not given), for which the AC50 is 0.00727 µM (active).
Regarding `CC1(C)C(C=C(Cl)Cl)C1C(=O)OC(C#N)c1ccc(F)c(Oc2ccccc2)c1` (stereo not given), the AC50 was 13.5 µM (active).
On to `CC(C)(C)C(O)C(Oc1ccc(Cl)cc1)n1cncn1` (stereo not given), for which the half-maximal activity concentration (AC50) was 1.29 µM (active) and 1.71 µM (active) and 1.18 µM (active).
As for `CCOCN(C(=O)CCl)c1c(C)cccc1CC`, the half-maximal activity concentration (AC50) was 5.09 µM (active).
Same read-out and setting: next, `O=S1OCC2C(CO1)C1(Cl)C(Cl)=C(Cl)C2(Cl)C1(Cl)Cl` (stereo not given): 1.64 µM (active).

What is called AC50 is the midpoint of the concentration-response curve, whichever way the signal moves.
